From PubChem BioAssay
An excerpt weighted towards active compounds, which were near 1.6% of everything screened.
KCNQ2 block: KCNQ2 (rat) channel inhibition; 310,000 compounds, 1.1% hits; CHO-K1 KCNQ2, FluxOR thallium flux, 20 min; stronger effect = lower value; B-score at 10 µM; AID 2156;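 active = fluorescence ratio B-score at most minus 3 library SDs, with starting brightness B-score within 2 library SDs, cut at about -5.5 in these data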
KCNQ2 pot: KCNQ2 (rat) channel potentiation. B-score at 10 µM. 310,000 compounds, 0.54% hits. CHO-K1 KCNQ2, FluxOR thallium flux fluorescence; stronger effect = higher value;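 active = fluorescence ratio B-score at least 3 SD of library B-scores, with initial fluorescence B-score within 3 of them, cut at about 5.3 in these data; same plate scores as AID 2156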;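 note: B-score of peak minus minimum over baseline fluorescence ratio after K+ and Tl+ stimulus; positive B-score means potentiation of KCNQ2 with more thallium influx and brighter signal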
KCNQ2 inh conf: confirmation of rat KCNQ2 potassium channel inhibitors. shares compounds with KCNQ2 block. KCNQ2-expressing cells, thallium flux, inhibition; stronger effect = lower value. activity change, negative = inhibition, % at 10 µM. 1,000 compounds, 57% hits;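 note: 0% = vehicle wells and values are ratio percent relative to vehicle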
KCNQ1 spec: selectivity of KCNQ2 inhibitors against human KCNQ1; shares compounds with KCNQ2 block; KCNQ1-expressing cells, FluxOR thallium flux fluorescence; stronger effect = lower value; activity change, negative = inhibition, % at 10 µM; 1,000 compounds, 15% hits;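 active = activity change at least 3 SD of negative controls below their mean in both duplicate wells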;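 note: CHO cells stably transfected with KCNQ1 and depolarized by potassium stimulus; peak minus minimum fluorescence over baseline after thallium addition; 0% = vehicle negative control and -100% = blank without thallium stimulus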
CHO parental ctr: KCNQ2 inhibitor counter-screen hit in parental CHO cells | shares compounds with KCNQ2 block | activity change, % at 10 µM | 1,000 compounds, 14% hits | thallium flux counter-screen; stronger effect = lower value | AID 493029;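 note: 0% = vehicle negative controls with stimulus buffer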
KCNQ2 patch conf: rat KCNQ2 inhibition confirmed by electrophysiology; AID 588531; KCNQ2-expressing cells, automated patch clamp current; calls only at 10 µM; shares compounds with KCNQ2 block; 550 compounds, 49% hits
Kir21 conf inh: confirmation of mouse Kir2.1 potassium channel inhibitors | shares compounds with KCNQ2 pot | 2,300 compounds, 41% hits | Tl flux remaining, % of negative control (stronger effect = lower value), % at 10 µM | Kir2.1-expressing cells, FluxOR thallium flux fluorescence; stronger effect = lower value;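 active = Primary-screen hit whose thallium flux fell at least 3 control SD below untreated wells in both duplicates, with normal baseline fluorescence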;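 note: 0% = blank wells without stimulus and 100% = stimulated no-compound controls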
HEK293 Tl flux: alters thallium flux in parental HEK293 cells, Kir2.1 counter-screen; FluxOR thallium flux fluorescence; 0% = unstimulated blank wells; FluxOR signal as % of negative control (100 = no effect), % at 10 µM; shares compounds with KCNQ2 pot; 2,300 compounds, 19% hits;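 active = dye signal at least 3 control SD above or below untreated wells in both duplicates, raw fluorescence within 3, either direction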;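 note: percent is based on the flux ratio of peak minus minimum fluorescence over baseline F0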
* = called active by the depositor; i = inactive; / = no result given; + = active, no number; ! = not confirmed by another sample. Unless noted, the rule behind the calls is not given here.

SMILES	KCNQ2 block	KCNQ2 pot	KCNQ2 inh conf	KCNQ1 spec	CHO parental ctr	others
COC(=O)N(NC(=O)C(O)(c1ccccc1)c1ccccc1)c1ccccc1	-7*	-7	i	i	i
Nc1ccc(N2CCN(c3ccccc3)CC2)c(F)c1	i	/	/	/	/
CCCCS(=O)CC(COc1ccc(Cl)cc1)OC(=O)c1ccccc1 (centres undefined)	-5.8*	-5.8	/	/	/
CCc1ccc(C(O)(CNCc2ccccc2)c2ccccc2)cc1 (centres undefined)	-6.9*	-6.9	-32%*	-36%*	-28%*	KCNQ2 patch conf=i;Kir21 conf inh=69%*;HEK293 Tl flux=i
COc1ccc(C)cc1NC(=O)c1ccc(NS(=O)(=O)c2cccs2)cc1	i	0.74	/	/	/
CC(C)C[C@H](NC(=O)[C@@H]1Cc2ccccc2CN1)C(=O)Nc1ccc(C(C)C)cc1	i	/	/	/	/
CCOC(=O)C1CCCN(C(=O)C2CCN(S(=O)(=O)N3CCC4(CC3)OCCO4)CC2)C1 (centres undefined)	i	1.4	/	/	/
Cc1cc(C)c2[nH]c(C(=O)Nc3ccc4c(c3)OCO4)cc2c1	i	/	/	/	/
COc1cc(NC(=O)c2ccno2)cc(C(=O)Nc2cccc(C(F)(F)F)c2)c1	i	/	/	/	/
Cc1cc(C(C)(C)C)cc(S(=O)(=O)NCCO)c1C	i	1.7	/	/	/
O=C(Nc1ccnn1C1CCN(Cc2ccccc2)CC1)c1ccccc1Cl	i	2.2	/	/	/
Cc1cccc(OCc2nnc(SCC(=O)N3CCCC3)o2)c1	i	/	/	/	/
O=c1c2ccccc2nc(/C=C/c2ccccc2)n1CCCO	i	2.5	/	/	/
CC(=O)c1ccc(-n2c(C)ccc2-c2ccccc2)cc1	i	/	/	/	/
Cc1ccc(OCCC(=O)O)cc1	i	/	/	/	/
Cc1ccc2oc(C(=O)N(Cc3ccc(N(C)C)cc3)CC3CCCO3)c(C)c2c1 (centres undefined)	i	/	/	/	/
c1csc(C2CCCN2c2nc3nonc3nc2NC2CC2)n1 (centres undefined)	i	/	/	/	/
COc1cccc(Nc2nc(NCC3CCCO3)c3ccccc3n2)c1 (centres undefined)	-10*	-10	i	i	i	Kir21 conf inh=18%*;HEK293 Tl flux=i
N=C(N)SCc1cn(-c2ccccc2)nc1-c1ccc(Br)cc1	-12*	-12	i	i	i	Kir21 conf inh=13%*;HEK293 Tl flux=56%*
COc1ccc(NC(=O)CN2C(=O)NC3(CC(C)CC(C)(C)C3)C2=O)cc1S(=O)(=O)N1CCCCC1 (centres undefined)	-8.9*	-8.9	i	i	i
O=C1NN(c2ccc(Cl)c(Cl)c2)C(=O)/C1=C/c1ccc(-c2ccccc2C(=O)O)o1	i	2.5	/	/	/
N=c1c(S(=O)(=O)c2ccc(Br)cc2)cc2c(=O)n3ccccc3nc2n1C1CCCCC1	i	/	/	/	/
O=[N+]([O-])c1ccc(Cl)c(/C=N/N2CCN(Cc3ccccc3Cl)CC2)c1	-7.2*	-7.2	i	i	i
O=C(/C=C/c1ccc(Cl)cc1)c1cccnc1	-7.6*	-7.6	-28%*	i	i	KCNQ2 patch conf=i;Kir21 conf inh=68%*;HEK293 Tl flux=i
Cc1ccccc1OCc1n(CC(=O)OC2CC(C)CCC2C(C)C)c2ccccc2[n+]1C (centres undefined)	-11*	-11	-40%*!	i	i	KCNQ2 patch conf=+;Kir21 conf inh=14%*;HEK293 Tl flux=i
SMILES	KCNQ2 block	KCNQ2 pot	KCNQ2 inh conf	KCNQ1 spec	CHO parental ctr	others
O=C(Cc1ccc(Cl)cc1)NNc1c(F)c(F)cc(F)c1F	i	0.53	/	/	/
CCn1c(=O)c(C(=O)NC(C)c2ccccc2)c(O)c2ccccc21 (centres undefined)	i	/	/	/	/
O=C(COC(=O)CCSc1ccccc1)NCc1ccccc1Cl	i	0.48	/	/	/
S=C(Cc1ccccc1)NCCc1ccccc1	i	/	/	/	/
CCOP(=O)(OCC)C(NC(=O)Nc1c(C)cc(C)cc1C)c1ccccc1 (centres undefined)	-9.2*	-9.2	-21%*	i	i	KCNQ2 patch conf=+
COCCn1nnnc1C(c1cc2cc(OC)ccc2[nH]c1=O)N1CCC(Cc2ccccc2)CC1 (centres undefined)	i	0.73	/	/	/
CCCOc1cccc(C(=O)NC(=S)Nc2cccc(C(F)(F)F)c2)c1	i	/	/	/	/
CCOc1cc(/C=N/N=C(N)N)ccc1OCc1ccc(Cl)cc1	-10*	-10	i	i	i	Kir21 conf inh=62%*;HEK293 Tl flux=i
CCC(C)(C)c1ccc(OCCCC[n+]2cccc(C)c2)c(C(C)(C)CC)c1	-8.4*	-8.4	i	i	i	Kir21 conf inh=33%*;HEK293 Tl flux=i
NC(=O)CC(NC(=O)c1ccc(Br)cc1)c1ccc(NCc2ccc(F)c(F)c2)c([N+](=O)[O-])c1 (centres undefined)	i	3.3	/	/	/
Cc1cc(SCC(=O)N2CCC(c3noc4ccc(F)cc34)CC2)nc2ccccc12	i	/	/	/	/
Cc1ccc(C(=O)N2CCN(Cc3ccc4c(c3)OCO4)CC2)o1	i	0.38	/	/	/
COc1ccc(NC(=O)CN(C)C(=O)c2ccc(N3CCOCC3)c([N+](=O)[O-])c2)cc1	i	0.12	/	/	/
c1ccc2c(c1)OC(CCCN1CCCCC1)c1ccccc1S2 (centres undefined)	i	/	/	/	/	Kir21 conf inh=49%*;HEK293 Tl flux=i
CN1CCN(CCCNC(=O)c2ccc(CSCc3cccc(Cl)c3)o2)CC1	i	1.2	/	/	/
CCc1ccc(/C=N/NC(=O)c2cc(-c3cccc([N+](=O)[O-])c3)n[nH]2)cc1	i	/	/	/	/
C#CCCOC(=O)N1C2=NC(C(=O)OC)=C(C(=O)OC)[C@@H]3N(C)c4ccccc4[C@]23C[C@H]1C(=O)OC	i	1.6	/	/	/
COc1ccc(/C=N/n2c(N)nc(-c3ccccc3)c2-c2ccccc2)cc1	-7*	-7	i	i	i
